Laboratory results published in PubChem BioAssay AID2284065 (EPA ToxCast).
The source made the active and inactive calls. How the source made its calls: active means hit-call score of the fitted dose curve at least 0.9, where 1 is the maximum; inactive means score below 0.9.

The compounds below were run against CYP2C8, CYP2C8 (gene 1558) (UniProt P10632) (assay: ERF_FR_ADME_hCYP2C8: Eurofins (ERF) CYP450-related Enzyme Activity (ADME) Assay for CYP2C8).
Description: ERF_FR_ADME_hCYP2C8 is a biochemical, single-readout assay that uses extracted gene-proteins in a cell-free assay. Measurements were taken 0.16 hour after chemical dosing in a 96-well plate. See CYP2C8 inhibition (HLM, amodiaquine substrate).ERF_FR_ADME_hCYP2C8 is an assay component calculated from the ERF_FR_ADME_hCYP2C8 assay. It is designed to measure enzyme activity using a type of enzyme reporter as detected by peak area response of desethylamodiaquine with HPLC-MS/MS technology.Data from the assay component ERF_FR_ADME_hCYP2C8 was analyzed at the assay endpoint, ERF_FR_ADME_hCYP2C8, in the positive analysis fitting direction relative to acetonitrile as the negative control and baseline of activity. Using a type of enzyme reporter, loss-of-signal activity can be used to understand changes in enzymatic activity as they relate to gene CYP2C8. To generalize the intended target to other relatable targets, this assay endpoint is annotated to the cyp intended target family, where the subfamily is […].
Assay cells are incubated for 10 minutes at 37C with 10 uM amodiaquine.

Chain of CYP2C8, CYP2C8 (gene 1558) (P10632 whole entry, looked up): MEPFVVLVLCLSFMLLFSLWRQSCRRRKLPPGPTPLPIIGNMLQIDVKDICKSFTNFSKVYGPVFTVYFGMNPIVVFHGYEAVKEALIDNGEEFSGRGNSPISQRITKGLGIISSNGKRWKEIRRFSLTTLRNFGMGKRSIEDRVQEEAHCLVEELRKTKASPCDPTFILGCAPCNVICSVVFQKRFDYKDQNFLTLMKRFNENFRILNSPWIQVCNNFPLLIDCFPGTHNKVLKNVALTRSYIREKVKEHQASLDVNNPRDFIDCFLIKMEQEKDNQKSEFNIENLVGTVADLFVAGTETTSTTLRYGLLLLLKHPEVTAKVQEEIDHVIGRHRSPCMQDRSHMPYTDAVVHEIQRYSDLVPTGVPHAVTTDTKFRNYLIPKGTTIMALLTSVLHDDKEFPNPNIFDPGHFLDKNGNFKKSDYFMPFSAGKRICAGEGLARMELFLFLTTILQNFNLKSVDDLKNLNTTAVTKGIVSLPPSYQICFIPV

Row | Structure (SMILES) | AC50
1 | COc1cc(CCC(=O)CC(=O)CCc2ccc(O)c(OC)c2)ccc1O | 1830 nM (active)
2 | CCCCC[C@H](O)CC(=O)CCc1ccc(O)c(OC)c1 | 2270 nM (active)
